# Assay results: the supplement of paper PMC7366291
# Counter-ions that a name gives are not always drawn. ± gives the standard deviation or the standard deviation of the averaged measurements.
# Experiments:
# Conditions in all cases: 25 µM; exposure: 24-48 hpf
# [1] = tested on: Danio rerio Tg(wt1b:EGFP) embryo, pronephros; test: glomerular separation, fold change vs DMSO control; higher = glomeruli further apart (abnormal)
# Procedure, shortened: (§1)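 Each feature value is a fold change relative to the mean of same-day DMSO-treated embryos. Embryos of the Tg(wt1b:EGFP) zebrafish line, dechorionated, received 25 μM compound in 0.5% DMSO from 24 to 48 hpf at 28.5°C, in HEPES-buffered E3 with 0.003% PTU. Distances and angles were computed by a Fiji macro from 16 manually set reference points on maximum projections of dorsal pronephros images, and values beyond 2 SD of the feature mean were removed.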
# [2] = tested on: Danio rerio Tg(wt1b:EGFP) embryo, pronephros; test: glomerular width (mean of left and right), fold change vs DMSO control; higher = wider glomerulus
# Procedure, shortened: as §1
# [3] = tested on: Danio rerio Tg(wt1b:EGFP) embryo, pronephros; test: fraction of imaged embryos annotated as normal kidney; higher = less nephrotoxic; extreme values may be limits of the assay
# Procedure, shortened: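 The value given is the share of embryos in each treatment scored as having a normal kidney. To obtain it, dechorionated Tg(wt1b:EGFP) zebrafish embryos were treated from 24 to 48 hpf at 28.5°C with 25 μM compound in 0.5% DMSO, in 5 mM HEPES-buffered E3 with 0.003% PTU. Pronephroi were imaged by widefield fluorescence (470 nm, 10 z-slices), and every embryo was annotated by hand from maximum projections.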
# [4] = tested on: Danio rerio Tg(wt1b:EGFP) embryo, pronephros; test: pronephric angle neck segment to proximal convoluted tubule (mean of left and right), fold change vs DMSO control; higher = larger pronephric angle
# Procedure, shortened: as §1
Structure (SMILES),glomerular separation [1],glomerular width [2],fraction of imaged embryos annotated as normal kidney [3],pronephric angle neck segment [4]
COc1ccc([C@@H]2CC(=O)c3c(O)cc(O[C@@H]4O[C@H](CO[C@@H]5O[C@@H](C)[C@H](O)[C@@H](O)[C@H]5O)[C@@H](O)[C@H](O)[C@H]4O)cc3O2)cc1O [Hesperidin],0.827 ± 0.15,0.938 ± 0.045,0.917,0.981 ± 0.012
CO[C@@H]1[C@@H](OC(N)=O)[C@@H](O)[C@H](Oc2ccc3c(O)c(NC(=O)c4ccc(O)c(CC=C(C)C)c4)c(=O)oc3c2C)OC1(C)C [Novobiocin sodium salt],0.71 ± 0.24,1.06 ± 0.038,0.75,0.9784 ± 0.0046
CC(=O)Oc1ccccc1C(=O)O [Acetylsalicylic acid],1.2 ± 0.37,0.951 ± 0.019,0.917,1.01 ± 0.018
CCOC(=O)c1ccc(N)cc1 [Benzocaine],1.45 ± 0.34,0.901 ± 0.021,0.833,1.02 ± 0.016
Cc1onc(-c2ccccc2)c1-c1ccc(S(N)(=O)=O)cc1 [Valdecoxib],0.816 ± 0.3,1.13 ± 0.019,0.917,0.9437 ± 0.0089
CC1=C(CC(=O)O)c2cc(F)ccc2/C1=C\c1ccc([S+](C)[O-])cc1 (stereo unspecified) [Sulindac],0.735 ± 0.15,0.8774 ± 0.0075,0.667,1.0374 ± 0.00064
CC(=O)OCC1=C(C(=O)O)N2C(=O)[C@@H](NC(=O)Cc3cccs3)[C@H]2SC1 [Cephalothin sodium salt],0.848 ± 0.31,0.923 ± 0.08,1,1.02 ± 0.028
CC(=O)CC(c1ccc([N+](=O)[O-])cc1)c1c(O)c2ccccc2oc1=O (stereo unspecified) [Acenocoumarol],0.834 ± 0.45,0.94618 ± 0.00069,0.8,1.07 ± 0.076
C=CCN1CCCC1CNC(=O)c1cc2nn[nH]c2cc1OC (stereo unspecified) [Alizapride hydrochloride],1.18 ± 0.37,0.924 ± 0.018,0.917,1.02 ± 0.049
